Experimental data published in PubChem BioAssay AID743167 (National Center for Advancing Translational Sciences (NCATS), 2013).
Inconclusive results are not listed. Calls of active or inactive are those of the source. Calls follow the shape of the dose curve; as a rule, active = well fitted activation curve with a large enough effect; inconclusive = small, poorly fitted or top-dose-only effect; inactive = flat fitted curve, though single readings scatter.

Assay: Extended Characterization of HPGD Inhibitors: PGE2 Assay in A549 Cells
Details: PGE2 HTRF level, 16 h
From the text: The central role of HPGD is to inactivate prostaglandins such as prostaglandin E2 (PGE2) or prostaglandin D2 (PGD2). These prostaglandins are involved in a number of processes, including inflammation, differentiation, and cellular signaling, which makes HPGD an important target for pharmacological intervention. A number of prostaglandins of particular biological interest have been identified as substrates of HPGD. […] Over-production of PGE2 has been reported to promote tumor-associated neovascularization, cell proliferation, and tumor growth. […] In this orthogonal assay, we set out to measure if compounds were able to increase PGE2 production NIH Chemical Genomics Center [NCGC] NIH Molecular Libraries Probe Centers Network [MLPCN] MLPCN Grant: MH084681 Assay Submitter (PI): Structural Genomics Consortium
A549 cells, LNCaP cells or media were dispensed in 384-well plates (ProxiPlate-384 Plus, PerkinElmer, Shelton, CT) at 5,000 cells/9.9 uL/well using a CappAero384 multichannel pipette (Odense, Denmark). Separately on the plate, 10 uL of PGE2 calibration standards at a starting assay concentration of 5,000 pg/mL (1:2 dilution, 12-points, n = 1, prepared in media, Cisbio, Bedford, MA) were dispensed. Compounds (100 nL, final concentration range from 41.9 nM to 100 uM) were transferred using an ATS Acoustic Liquid Dispenser (EDC Biosystems, Fremont, CA). After being mixed using an automated liquid handler (CyBio, Jena, Germany), samples were incubated (37 deg C, 5% CO2, under a humidified atmosphere) for 16 hours. PGE2 labeled conjugates were added to each well, first 5 uL of PGE2-d2, followed by 5 uL of anti-PGE2-cryptate, centrifuged (1,500 rpm, 15 sec) and incubated (RT, protected from light) for 5 hours. Time-resolved fluorescence intensity (320 nm excitation, 615 and 665 nm emission) was measured using an Envision plate reader (PerkinElmer). Data was expressed as the ratio of 665 nm/615 nm emissions. Concentration (pg/mL) of samples were calculated from a 4-parameter logistic calibration curves of the PGE2 standards.

SMILES | Potency
Cc1cc(-c2nnc3n2CCCCC3)c(C)n1-c1ccc(C(F)(F)F)cc1 | 833 nM (active)
